Assay results as given in PubChem BioAssay AID1376 (SRMLSC, 2008).
Among all 220,000 compounds or so, about 530 (0.24%) were called active. No stated cut-off is given here; in the data, active means inhibition above about 13%; inconclusive means no clear call, values can overlap the other calls; inactive means below that. For the sample, actives were picked, then their nearest neighbours and some compounds at random. Potency and affinity values are given separately.

Biological target: Bifunctional protein GlmU (Mycobacterium tuberculosis (strain ATCC 25618 / H37Rv)) (UniProt P9WMN3)
Assay: inhibition of mycobacterial GlmU enzyme – biochemical, glucosamine-1-phosphate acetyltransferase (AID 1376);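 further: 0% = complete reaction with vehicle and 100% = reaction without substrate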
Conditions: M. tuberculosis GlmU acetyltransferase enzyme assay; stronger effect = higher value;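 tested at 30 µM in the primary screen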

Chain of Bifunctional protein GlmU (Mycobacterium tuberculosis (strain ATCC 25618 / H37Rv)) (P9WMN3 whole entry, looked up): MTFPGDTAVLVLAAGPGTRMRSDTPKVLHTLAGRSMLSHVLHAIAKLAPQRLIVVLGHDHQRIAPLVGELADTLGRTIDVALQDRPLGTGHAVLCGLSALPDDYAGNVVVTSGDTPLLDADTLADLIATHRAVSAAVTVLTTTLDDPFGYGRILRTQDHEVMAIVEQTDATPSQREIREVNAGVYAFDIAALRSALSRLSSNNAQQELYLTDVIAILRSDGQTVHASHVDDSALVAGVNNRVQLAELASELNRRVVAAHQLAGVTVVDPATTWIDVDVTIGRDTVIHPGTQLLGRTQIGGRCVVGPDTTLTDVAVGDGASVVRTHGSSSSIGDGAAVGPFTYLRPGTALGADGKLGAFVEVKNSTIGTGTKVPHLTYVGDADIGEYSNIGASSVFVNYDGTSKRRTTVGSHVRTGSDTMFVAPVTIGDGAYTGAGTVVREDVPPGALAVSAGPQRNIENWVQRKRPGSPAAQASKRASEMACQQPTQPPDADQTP

SMILES	inhibition
CCOC(=O)N1CCC(NC(=O)c2cccn3c(=O)c4cc(Br)ccc4nc23)CC1	3.26% (inactive)
COc1cccc(C2Nc3c(F)cc(Br)cc3C3C=CCC32)c1OC (stereo not given)	0.44% (inactive)
O=C(Nc1cccc2ccccc12)C1CCN(C(=O)Cc2ccccc2)CC1	0.74% (inactive)
COc1ccc(C(=O)NC(=S)Nc2nc(C)cc(C)n2)cc1Br	13.4% (active)
Cc1ccc(O)c(CO)n1	15% (active)
Cc1ccc(-n2c(C)nc3c(cnn3-c3ccc(F)cc3)c2=O)cc1C	-3.89% (inactive)
N#Cc1cccc(-n2nnnc2-c2ccc3c(c2)OCO3)c1	0.01% (inactive)
CCOC(=O)C1=C(C)NC(=O)NC1c1c(C)nn(-c2ccccc2)c1Cl (stereo not given)	15.1% (active)
Cn1c(SCc2ccccn2)nnc1-c1cnccn1	13.4% (active)
CCn1ncc(/C=C2/SC(=S)NC2=O)c1C	11.3% (inactive)
COc1ccc(OC)c(NC(=O)c2ccccc2NC(=O)c2ccco2)c1	4.28% (inactive)
CCOc1ccc(C(=O)SC2=NCCS2)cc1	8.72% (inactive)
C=CCN1C(=O)/C(=C/c2cccs2)C(=O)NC1=S	4.18% (inactive)
O=C(NCc1ccncc1)C(=O)C1C(=O)Nc2ccccc21 (stereo not given)	-1.35% (inactive)
CC(=O)c1ccc(N2CCN(C(=O)/C=C/c3ccc4ccccc4n3)CC2)cc1	0.1% (inactive)
CCn1c(-c2ccc(N(C)C)cc2)nc2ccccc21	13.3% (active)
CCN(CC)S(=O)(=O)c1ccc(N2CCOCC2)c(NC(=O)CC(C)(C)C)c1	11.6% (inactive)
CN1CCN(c2nc3ccccc3c(=O)n2-c2ccccc2)CC1	2.07% (inactive)
COc1ccc(CNC(=O)c2cnn3c(C(F)F)cc(C)nc23)cc1	14.5% (active)
CSc1nc2nc3c(cn2n1)C(=O)CC(c1ccccc1)C3 (stereo not given)	2.71% (inactive)

SMILES	inhibition
CC(=O)Nc1ccc2nc3ccccc3nc2c1	3.15% (inactive)
Cc1ccc(NC(=O)CCC(=O)OC(C(=O)c2ccc(C)c(C)c2)c2ccccc2)c(C)c1 (stereo not given)	1.52% (inactive)
O=C(CNc1cccc(C(F)(F)F)c1)N/N=C/c1ccccc1C(=O)O	13.4% (active)
O=C(NCCc1ccccn1)c1cccc(S(=O)(=O)N2CCc3ccccc32)c1	2.85% (inactive)
O=C(CSc1ccccn1)N/N=C/c1cc([N+](=O)[O-])ccc1O	4.16% (inactive)
O=C(O)C(Cc1cc(Cl)ccc1Cl)Sc1nc2ccccc2[nH]1 (stereo not given)	-6.33% (inactive)
CN(C)c1ccc(/C=C2/C(=O)NC(=O)N(Cc3ccco3)C2=O)cc1	-4.04% (inactive)
COc1ccc(C2(C)NC(=O)N(CC(=O)Nc3ccc(-c4nc5ccc(C)cc5s4)cc3)C2=O)cc1 (stereo not given)	-4.16% (inactive)
COc1ccc(C(=O)CSc2n[nH]c(-c3ccco3)n2)cc1	4.52% (inactive)
CCOC(=O)/C(=N/Nc1ccccc1OC)N1CCCc2ccccc21	3.21% (inactive)
O=c1cc(O)c2c(=O)n(-c3ccccc3)c3c(c2o1)CCCCCC3	0.45% (inactive)
O=C(O)/C=C/c1ccc([N+](=O)[O-])o1	-1.44% (inactive)
CCCCNC(=O)CSc1nc2ccc(N3CCOCC3)cc2c(=O)n1CCc1ccccc1	-5.21% (inactive)
O=C(Nc1cccc(C(F)(F)F)c1)N1CCN(C(=O)Nc2cccc(C(F)(F)F)c2)CC1	-0.83% (inactive)
Cc1[nH]c(=O)[nH]c(=O)c1/C=N/NC(=O)CCNC(=O)OC(C)(C)C	-1.18% (inactive)
CN1CCN(C2=C(Cl)C(=O)N(Cc3ccccc3)C2=O)CC1	-1.86% (inactive)
CCCCCCOC(=O)CCc1c(C)nc(N)[nH]c1=O	1.43% (inactive)
CC12CCC(C/C1=N\OC(=O)c1ccc(F)cc1)C2(C)C (stereo not given)	1.74% (inactive)
N#C/C(=C/c1cccn1-c1cccc(C(=O)O)c1)c1ccc(F)cc1	2.91% (inactive)
O=C(c1ccccc1)c1ccccc1C(=O)N1CCN(C(=O)c2ccccc2)CC1	-3.19% (inactive)

SMILES	inhibition
Oc1c(Cl)cc(Cl)cc1Sc1cc(Cl)cc(Cl)c1O	13.1% (active)
O=C(O)c1ccccc1Nc1ccccc1C(=O)O	-0.95% (inactive)
COC(=O)c1cc(C#N)c(Oc2ccc(OC)cc2)nc1C	8.02% (inactive)
O=C(Nc1cc2c(ccc3ccccc32)oc1=O)C1CCCCC1	0.95% (inactive)
COc1ccccc1CNC(=O)CS(=O)Cc1nc(-c2ccccc2C)oc1C (stereo not given)	-3.21% (inactive)
CN(CC(=O)NCCc1ccc(Cl)cc1)S(=O)(=O)c1ccc2c(c1)c(=O)n(C)c(=O)n2C	-0.75% (inactive)
CCCc1cc(NCC2CCCO2)n2c(nc3ccccc32)c1C#N (stereo not given)	7.14% (inactive)
Cc1cc(NC(=O)Cc2ccccc2)c2ccccc2n1	-0.11% (inactive)
Cc1ccc(OCC(=O)N2CCOCC2)c([N+](=O)[O-])n1	-0.37% (inactive)
Cc1ccc(C)n1-c1ccc(C(=O)O)cc1	11.1% (inactive)
N#Cc1c2c(c(NCCCN3CCOCC3)n3c1nc1ccccc13)CCC2	13.8% (active)
Cc1cccc2cc(C#N)c(NCc3ccccc3)nc12	1.49% (inactive)
CCC(C)(C(=O)NC1CCCCC1)N(C)C(=O)c1ccccn1 (stereo not given)	14.8% (active)
O=c1/c(=C/c2ccccc2)sc2nnc(-c3cccs3)n12	0.67% (inactive)
Cn1c(Cn2c(=O)sc3ccccc32)nnc1SCC(=O)N1CCc2ccccc21	-3.8% (inactive)
O=C(/C=C/c1ccco1)Nc1cc(Cl)ccc1C(=O)O	13% (active)
O=C(/C(=N/N=C/c1ccc(O)c(O)c1O)c1ccccc1)c1ccccc1	7.49% (inactive)
Cc1ccc(N2CC(C(=O)NCCC(C)C)CC2=O)cc1 (stereo not given)	1.29% (inactive)
Cc1cc(/C=C2\C(=O)NC(=O)N(Cc3ccccc3Cl)C2=O)c(C)n1-c1ccc(C(=O)O)cc1	-0.15% (inactive)
O=C1CN=C(c2ccc(Cl)cc2)c2oc3ccccc3c2N1	2.87% (inactive)
